From publication PMC4336329 (PLoS ONE, 2015) come the findings set out here.

In all, about 310,000 compounds went through this assay and about 14,000 (4.5%) showed an effect of 50% or more. Effects have a minus sign here. The full list was thinned out, with strong results kept by preference.
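Further: peak tail current of the secondary pulse compared with the same well before compound.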

The assay deals with human ether-à-go-go-related gene (hERG) potassium channel (human, UniProt Q12809). As to the kind of experiment: primary screen, population patch clamp on CHO cells stably expressing hERG; higher = less effect of the substance.
Sequence of human ether-à-go-go-related gene (hERG) potassium channel (Q12809 whole entry, looked up): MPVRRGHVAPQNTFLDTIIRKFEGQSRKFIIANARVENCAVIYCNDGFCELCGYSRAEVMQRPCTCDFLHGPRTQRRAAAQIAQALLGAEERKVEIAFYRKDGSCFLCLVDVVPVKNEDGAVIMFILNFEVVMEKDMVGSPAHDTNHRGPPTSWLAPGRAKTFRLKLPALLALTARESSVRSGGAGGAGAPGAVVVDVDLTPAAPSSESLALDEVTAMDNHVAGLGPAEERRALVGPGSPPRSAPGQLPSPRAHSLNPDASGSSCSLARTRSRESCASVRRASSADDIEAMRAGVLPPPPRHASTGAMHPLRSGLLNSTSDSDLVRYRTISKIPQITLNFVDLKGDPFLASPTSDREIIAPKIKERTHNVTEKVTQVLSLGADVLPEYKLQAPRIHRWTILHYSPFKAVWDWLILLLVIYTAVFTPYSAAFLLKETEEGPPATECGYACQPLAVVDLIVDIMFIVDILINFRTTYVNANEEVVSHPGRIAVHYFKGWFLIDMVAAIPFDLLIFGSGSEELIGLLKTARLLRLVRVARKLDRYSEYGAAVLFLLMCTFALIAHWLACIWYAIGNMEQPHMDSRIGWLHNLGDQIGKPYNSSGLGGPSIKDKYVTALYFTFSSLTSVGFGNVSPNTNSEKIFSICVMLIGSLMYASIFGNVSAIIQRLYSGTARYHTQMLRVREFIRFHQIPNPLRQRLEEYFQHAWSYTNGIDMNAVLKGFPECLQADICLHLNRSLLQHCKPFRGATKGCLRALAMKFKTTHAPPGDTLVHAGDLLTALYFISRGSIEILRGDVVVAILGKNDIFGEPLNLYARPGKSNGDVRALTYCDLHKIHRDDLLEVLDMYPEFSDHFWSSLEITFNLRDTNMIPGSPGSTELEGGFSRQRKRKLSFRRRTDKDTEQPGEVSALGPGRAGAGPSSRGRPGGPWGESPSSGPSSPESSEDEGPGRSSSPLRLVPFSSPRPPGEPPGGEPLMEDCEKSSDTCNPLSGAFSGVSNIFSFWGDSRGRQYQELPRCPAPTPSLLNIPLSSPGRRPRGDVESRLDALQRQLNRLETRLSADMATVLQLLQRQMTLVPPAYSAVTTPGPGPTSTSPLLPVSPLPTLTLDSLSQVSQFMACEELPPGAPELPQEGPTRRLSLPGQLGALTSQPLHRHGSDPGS
Regarding `CC(=O)c1ccc(N2CCN(S(=O)(=O)c3csc(C(N)=O)c3)CC2)cc1`, the “hERG current change (%, negative = inhibition) at 10uM” value was -26.1%.

For `COc1ccc(NC(=S)N2CCC(Cc3ccccc3)CC2)cc1OC`, the “hERG current change (%, negative = inhibition) at 10uM” value was -45.3%.

On to `CC(C)Nc1nc(-c2ccccc2)nc(-n2ccnc2)n1`, for which the “hERG current change (%, negative = inhibition) at 10uM” value is on record as -0.0673%.

In the case of `CCOc1ccc(NC(=O)CN2CCN(C3c4ccccc4-c4ccccc43)CC2)cc1`, the “hERG current change (%, negative = inhibition) at 10uM” value stood at -40.3%.

On to `CCCc1cc2c(cc1NS(=O)(=O)c1ccc(CCNC(C)=O)cc1)OCO2`, for which the “hERG current change (%, negative = inhibition) at 10uM” value was -63%.

As to `Cc1c(C(=O)NC(C)CCc2ccccc2)cccc1[N+](=O)[O-]` (stereo not shown), the “hERG current change (%, negative = inhibition) at 10uM” value amounted to -18.2%.

`CN1CCN(NC(=O)c2cc(-c3ccccn3)nc3ccccc23)CC1`: the “hERG current change (%, negative = inhibition) at 10uM” value is recorded as 14%.

For the compound `Cn1c(CN2CCCC2)nc2cc(NS(=O)(=O)c3ccccc3)ccc21`, the “hERG current change (%, negative = inhibition) at 10uM” value was 1.49%.

As to `[Cl-].c1ccc(COc2ccc(-c3sc(Nc4ccccc4)n[n+]3-c3ccccc3)cc2)cc1`, the “hERG current change (%, negative = inhibition) at 10uM” value was -43.9%.

Turning to `Cc1cc(/C=C2/C(=N)N3C(=NC2=O)SN=C3S(C)(=O)=O)c(C)n1-c1ccc(F)cc1`, the “hERG current change (%, negative = inhibition) at 10uM” value was determined as 47.6%.

For `CCN1CCN(C(c2ccc(F)cc2)c2nnnn2Cc2cccs2)CC1` (stereo not shown), the “hERG current change (%, negative = inhibition) at 10uM” value is recorded as -59.4%.

Consider `CC(=O)Nc1cccc(NC(=O)CSc2nccn2Cc2ccco2)c1`, for which the “hERG current change (%, negative = inhibition) at 10uM” value is given as 14%.

Take `CCCn1c(SCC(=O)Nc2ccc(C(=O)Nc3ccccc3OC)cc2)n[nH]c1=O`: the “hERG current change (%, negative = inhibition) at 10uM” value was 11.9%.

Regarding `Clc1ccc(CNCCc2ccc3c(c2)OCO3)cc1.O=C(O)C(=O)O`, the “hERG current change (%, negative = inhibition) at 10uM” value was -56.1%.

`CN(Cc1ccccc1)C(=O)c1nc2ccccn2c1CNCCCOc1cccnc1`: the “hERG current change (%, negative = inhibition) at 10uM” value is given as -52.3%.

As to `CC(=O)Nc1ccc(S(=O)(=O)Nc2c(C)nn(-c3ccccc3)c2C)cc1`, the “hERG current change (%, negative = inhibition) at 10uM” value came to -7.68%.

For `COc1ccccc1N(CC(=O)NCc1ccccc1)C(=O)CCC(=O)Nc1cc(C)ccn1`, the “hERG current change (%, negative = inhibition) at 10uM” value is -9.35%.

With `Cc1nnc2c(SC(C)C)nc3ccccc3n12`, the “hERG current change (%, negative = inhibition) at 10uM” value is on record as -77.2%.

`CCOC(=O)C1(CCOc2ccccc2)CCN(C(C)CSC)CC1` (stereo not shown): the “hERG current change (%, negative = inhibition) at 10uM” value is -55.3%.

Regarding `COc1ccc(Nc2cc(C(=O)NCc3ccccn3)c3ccccc3n2)c(OC)c1`, the “hERG current change (%, negative = inhibition) at 10uM” value is 8.79%.

Take `Cc1cc(CCCCCCCCc2cc(C)cc(=O)o2)oc(=O)c1`: the “hERG current change (%, negative = inhibition) at 10uM” value is listed as -2.63%.

As for `Cc1ccc(-c2ccc(S(=O)(=O)NCC3CCCO3)cc2)cc1` (stereo not shown), the “hERG current change (%, negative = inhibition) at 10uM” value is given as 26.2%.

Turning to `COc1ccc(CN2CCCCCC2)cc1`, the “hERG current change (%, negative = inhibition) at 10uM” value is reported as -10.9%.

For the compound `Nc1cc(C(=O)OCC(=O)N2CCOCC2)ccc1Cl`, the “hERG current change (%, negative = inhibition) at 10uM” value was 17.8%.

Regarding `O=[N+]([O-])c1ccc2[nH]nc(-c3ccccc3)c2c1`, the “hERG current change (%, negative = inhibition) at 10uM” value was 9.26%.
